Screening results as filed in PubChem BioAssay.
EWS-Fli inh – inhibitors of EWS/Fli oncoprotein transcriptional activity; actives 0.67% (n = 350,000); inhibition, % at 12.6 µM; A673 NR0B1-luciferase reporter, viability-normalised;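 active means mean inhibition of at least 50% after viability correction, with every replicate also passing that limit; inconclusive means mean reaches 50% but only one of two replicates passes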;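 further: firefly luciferase signal divided by Alamar Blue viability fluorescence both relative to DMSO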
LGR2 antag – inhibitors of bursicon-induced Drosophila LGR2 receptor cAMP signaling; HEK293 LGR2, CRE-luciferase, bursicon-stimulated, 4 h; inhibition, % at 9.99 µM; actives 0.35% (n = 380,000);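 active means drop in luminescence signal, shown as inhibition above about 50% in the replicate tests, limit read from the data, passing the limit was not always enough; inconclusive means probably only some replicates passing the limit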;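 further: agonist challenge used bursicon conditioned medium at about half maximal strength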
TWEAK-Fn14 inh – TWEAK-Fn14 signaling inhibition | TWEAK-stimulated Fn14 reporter cells, luciferase luminescence, 8 h | inhibition, % at 10 µM | actives 2% (n = 360,000); in the data active means inhibition above about 50%
TROY signal inh – TROY signaling inhibition; Q293 LMP1-TROYcd NF-kB luciferase reporter, 4 h; inhibition, % at 10 µM; actives 0.98% (n = 360,000); AID 1347056;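 active means compounds whose plate-normalised and pattern-corrected inhibition of the luciferase reporter signal at the single screening dose is 50% or more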
PAX8 inh HTS – inhibitors of PAX8 transcriptional activity in RMG-I cells; RMG-I TPO-luciferase reporter, SteadyGlo, 24 h; inhibition, % at 12.6 µM; actives 1.2% (n = 360,000);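 active means mean replicate inhibition at least 60% with every replicate also reaching 60%; inconclusive means only one of the two criteria is met; inactive means mean below 60% and not all replicates reaching 60%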;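 further: luciferase light reporting Pax8 driven TPO promoter activity; plate controls were median of neutral control wells for no effect and mitoxantrone controls for full effect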
* hit, by the source's call; ? = inconclusive; / = no result given. This is a sample that favours compounds with a hit; in the whole collection about 2.8% have one here.

SMILES	EWS-Fli inh	LGR2 antag	TWEAK-Fn14 inh	TROY signal inh	PAX8 inh HTS
Cc1ccc(S(=O)(=O)Nc2ccc3c(c2)nc(CCN2CCCC2)n3C)cc1	1	3	8	-12	94*
CCc1ccc2nc(SCC(=O)Nc3ccccc3N3CCOCC3)c(C#N)cc2c1	59*	-3	14	7	37
COc1ccc(CC(=O)NCc2ccc(-n3cccc3)cc2)cc1OC	60*	7	17	23	27
COc1ccc(C(=O)Nc2ccc3c(c2)C(=O)N(C)C[C@H](OC)[C@H](C)CN(C)[C@@H](C)CO3)cc1	-8	15	/	/	-2
COCC(=O)N(C)C[C@H]1Oc2ncc(C#C[C@@H](C)O)cc2C(=O)N([C@@H](C)CO)C[C@H]1C	-2	19	/	/	/
COc1ccc2c(c1)c(CC(=O)Nc1nnc(C3CC3)s1)c(C)n2C(=O)c1ccc(Cl)cc1	-33	24	58*	53*	3
O=C(C[C@H]1C[C@H](C(=O)N2CCCCC2)[C@@]2(CCc3ccccc3)c3[nH]c4ccc(Cl)cc4c3CCN2C1=O)NCCc1ccccn1	/	/	69*	63*	/
O=C(O)C1Nc2c(Cl)cc(Cl)c(Cl)c2C2C=CCC12 (stereo unspecified)	2	9	23	30	9
O=c1cc(-c2ccccc2O)nc(-c2ccccc2)[nH]1	-10	-19	53*	57*	3
COc1ccccc1NC(=O)N1CCCCN2[C@H](C1)[C@H](c1ccc(-c3cccc(C#N)c3)cc1)[C@@H]2CO	15	-12	/	/	21
Cc1cccc(-c2ccc([C@H]3[C@@H](CO)N4C(=O)CN(C(=O)c5cccnc5)C[C@H]34)cc2)c1	2	1	/	/	-22
CN(C)c1cccc(C(=O)Nc2nc3ccccc3[nH]2)c1	38	?	61*	2	-14
Cc1ccc(C)c(NC(=S)NC(NC(=O)OCc2ccccc2)C(Cl)(Cl)Cl)c1 (stereo unspecified)	/	-12	61*	49	/
Cc1ccc2[nH]cc(C(=O)CN3CCC4(CC3)OCCO4)c2c1	/	/	51*	-12	-4
C=CCOc1c(/C=N\NC(N)=O)cccc1OC	6	4	-4	1	1
COc1ccc(C(CCNC(C)c2ccccc2)c2ccc(F)cc2)cc1 (stereo unspecified)	/	2	-8	-15	81*
CNC[C@@H]1OCCCC[C@H](C)Oc2ccc(NS(=O)(=O)c3ccc(OC)cc3)cc2C(=O)N([C@@H](C)CO)C[C@@H]1C	17	-26	/	/	-16
CN(C)c1ccc2c(c1)[C@@H]1C[C@@H](CC(=O)NCc3ccc(Oc4ccccc4)cc3)O[C@@H](CO)[C@@H]1O2	51*	/	/	/	86*
O=C(NC(c1ccccc1)c1ccc2ccccc2n1)C1CCN(CCOc2ccc(Cl)cc2)CC1 (stereo unspecified)	7	-1	92*	11	19
Cc1nn(C)c(C)c1C1Nc2ccccc2C(=O)N1O (stereo unspecified)	/	/	-9	-40	/
CCN(CC)S(=O)(=O)c1ccc(C)c(NC(=O)CN(C)C)c1	0	-10	16	53*	-2
CCOc1cc(-c2c(C#N)c(N)nc3c2CCCC3C)ccc1O (stereo unspecified)	/	/	26	16	/
CCCc1cn(CC[C@H]2CC[C@@H](NC(=O)Nc3ccc4c(c3)OCO4)[C@H](CO)O2)nn1	-2	-17	/	/	-6
CCCN1C[C@@H](C)[C@@H](OC)CN(C)C(=O)c2ccc(NC(=O)CC)cc2OC[C@@H]1C	1	-1	/	/	/
CC(=O)c1ccc(NC(=O)COC(=O)c2c3c(nc4ccccc24)/C(=C\c2cccs2)CCC3)cc1	-8	22	57*	16	/
SMILES	EWS-Fli inh	LGR2 antag	TWEAK-Fn14 inh	TROY signal inh	PAX8 inh HTS
COc1ccc(CCn2c(N)c(C(=O)NCc3ccco3)c3nc4ccccc4nc32)cc1	17	-1	61*	65*	32
COc1ccc(C2c3cc4c(cc3OC(N3CCOCC3)C2C)OCO4)c(OC)c1 (stereo unspecified)	60*	22	10	26	37
O=C(O)CCCCCCCCc1cn(Cc2ccc(C(=O)c3ccccc3)cc2)nn1	54*	11	-11	23	24
CCC(=O)Nc1ccc2c(c1)OC[C@H](C)N(CCc1ccccc1)C[C@@H](C)[C@H](OC)CN(C)C2=O	1	1	/	/	-1
COc1ccccc1C1/C(=C(/O)c2cnn(-c3ccccc3)c2C)C(=O)C(=O)N1CCN(C)C (stereo unspecified)	1	4	21	6	-7
CN1c2ccc(-c3ccc(C#N)cc3)cc2[C@H]2[C@H](CCN2S(=O)(=O)c2ccc(F)cc2)[C@@H]1CO	13	4	/	/	-3
N#C[C@H]1[C@@H](c2ccc(C#CC3CCCCC3)cc2)[C@@H](CO)N1S(=O)(=O)c1ccccc1	30	8	/	/	79*
CC1(NC(=O)CCc2ccccc2)CCN(CCCc2ccccc2)C1=O (stereo unspecified)	-14	-1	5	-11	-5
COc1ccc(S(=O)(=O)Nc2ccc3c(c2)C(=O)N([C@@H](C)CO)C[C@@H](C)[C@@H](CN(C)CC2CCCCC2)O3)cc1	-21	12	/	/	-1
O=C(Nc1cccc(-c2csc(Nc3ccc(Cl)cc3)n2)c1)c1cc([N+](=O)[O-])cc(C(F)(F)F)c1	1	4	51*	3	79*
COc1ccccc1C(=O)O/N=C(\N)c1ccccn1	-13	?	74*	55*	7
CNc1nc(NCc2ccccc2)c2ccccc2n1	11	24	-33	15	-6
Cc1cccc(S(=O)(=O)Nc2nc3ccccc3nc2Nc2ccc3c(c2)OCO3)c1	6	0	42	64*	35
C[C@@H]1CN([C@H](C)CO)S(=O)(=O)c2ccc(-c3cccc(C#N)c3)cc2O[C@@H]1CN(C)CC1CC1	-8	-10	/	/	17
C/C=C/c1cnc2c(c1)C(=O)N([C@H](C)CO)C[C@@H](C)[C@H](CN(C)C(=O)C1CC1)O2	-7	-1	/	/	/
c1ccc(Cn2c(-c3ccccc3)nc3nc4ccccc4nc32)cc1	/	0	11	4	7
COc1ccc(/C=C/C(=O)c2cc(Cl)cc(Cl)c2O)c(OC)c1	-10	-5	0	-7	20
COc1ccc(C(=O)NCCC2=CCCCC2)cc1OC	/	/	-6	-43	/
COc1cccc(C(=O)CC(=O)C(=O)Nc2ccc(C)cc2Cl)c1	9	14	91*	36	-12
COc1ccc(/C=N/NC(=O)c2nc(-c3ccccc3)cc(-c3ccccc3)n2)cc1O	/	14	54*	-31	-3
O=C(c1cc2sccc2n1Cc1ccc(F)cc1)N1CCN(c2nc3ccccc3s2)CC1	/	/	65*	30	1
CC(C)NC(=O)N(C)C[C@@H]1Oc2ccc(NS(=O)(=O)c3ccc(Cl)cc3)cc2CC(=O)N([C@H](C)CO)C[C@H]1C	-4	16	/	/	-19
COc1ccc(-c2n(CC(=O)OC3CC(C)CCC3C(C)C)c3ccccc3[n+]2C)cc1 (stereo unspecified)	3	14	80*	48	2
COc1ccc(/C=N/NS(=O)(=O)c2ccc(C)cc2)cc1OC(=O)c1ccc(C)cc1	/	/	55*	6	/
CCOC(=O)N1CCN(C(=O)C2CCN(S(=O)(=O)c3ccc(Cl)cc3)CC2)CC1	/	/	-4	11	-2
C[C@@H]1CN([C@@H](C)CO)C(=O)c2cc(NC(=O)CCC(F)(F)F)ccc2O[C@H]1CN(C)C(=O)NC1CCCCC1	-8	14	/	/	17
